Cruzain inh noDet = qHTS Assay for Promiscuous and Specific Inhibitors of Cruzain (without detergent). AID 1476, 2009. Potency, µM, most hits filed as inhibitors. actives 2.3% (n = 200,000). Cruzipain (Trypanosoma cruzi), P25779. purified cruzain, Z-FR-AMC fluorescence, no detergent; note: nearly all actives have a fitted effect of over 40% in size
Target sequence (P25779 123-467 limits assumed): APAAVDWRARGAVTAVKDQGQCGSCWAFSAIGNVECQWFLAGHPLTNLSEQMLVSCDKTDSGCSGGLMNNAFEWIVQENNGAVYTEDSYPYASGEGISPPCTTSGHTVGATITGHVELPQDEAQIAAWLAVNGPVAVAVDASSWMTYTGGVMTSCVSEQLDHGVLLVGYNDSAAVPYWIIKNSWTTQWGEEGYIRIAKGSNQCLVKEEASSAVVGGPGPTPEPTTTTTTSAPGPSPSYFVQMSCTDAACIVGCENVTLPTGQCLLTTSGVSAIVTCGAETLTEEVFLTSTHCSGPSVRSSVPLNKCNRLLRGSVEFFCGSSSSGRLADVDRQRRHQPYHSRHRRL
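Purified cruzain at 1.5 nM, pre-incubated 15 min with compound at room temperature in 100 mM sodium acetate pH 5.5, 5 mM DTT, 0.00005% Triton X-100. Reaction started with 2 uM Z-FR-AMC; AMC fluorescence increase over 60 s gives rate.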
Cruzain inh Det = qHTS Assay for Promiscuous and Specific Inhibitors of Cruzain (with detergent) | Cruzipain (Trypanosoma cruzi), P25779 | purified cruzain, Z-FR-AMC fluorescence, 0.01% Triton | Potency, µM, hits mostly inhibitors | actives 0.43% (n = 200,000); note: nearly all actives have a fitted effect of over 40% in size
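Detergent-containing arm of a paired screen for aggregation-based inhibition: 0.01% Triton X-100 present. Cruzain at 1.5 nM cleaved 2 uM Z-FR-AMC at pH 5.5 with 5 mM DTT; AMC fluorescence gain over 60 s measured activity.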
Papain counter = qHTS Assay for Inhibitors of Papain: Counterscreen for Cruzain Assay | shares compounds with Cruzain inh Det | purified papain, Z-FR-AMC fluorescence cleavage | Potency, µM, actives largely listed as inhibitors | actives 41% (n = 410) | AID 2161, 2009; note: nearly all actives have a fitted effect of over 35% in size
Target sequence (P00784 whole entry, looked up): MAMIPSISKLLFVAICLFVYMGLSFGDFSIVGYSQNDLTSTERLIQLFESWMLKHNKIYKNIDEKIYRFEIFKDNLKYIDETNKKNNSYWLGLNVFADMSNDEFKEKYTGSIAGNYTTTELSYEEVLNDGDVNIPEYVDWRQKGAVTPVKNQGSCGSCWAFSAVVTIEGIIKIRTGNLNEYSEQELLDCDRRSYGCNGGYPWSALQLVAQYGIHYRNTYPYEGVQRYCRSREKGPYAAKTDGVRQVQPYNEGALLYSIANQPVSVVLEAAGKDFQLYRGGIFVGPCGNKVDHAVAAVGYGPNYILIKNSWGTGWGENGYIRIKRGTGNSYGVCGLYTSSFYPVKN
Numbers stand for hits; – = inactive; ? = inconclusive; · = no result shown. Only some compounds are listed: those with a hit (about 2.6% of all), similar ones and a draw of the others. Calls come from the whole dose curve; as a rule, active = well fitted curve in the direction sought with a large enough effect; inconclusive = small, poorly fitted or top-dose-only effect, or another doubt; inactive = no such curve, though single readings can be large; an effect the other way counts as inactive or inconclusive.

SMILES	Cruzain inh noDet	Cruzain inh Det	Papain counter
Clc1cc(Cl)cc(Cl)c1	–	–	·
N#Cc1c(-c2ccccc2)cc(-c2ccco2)c(C#N)c1N	–	–	–
O=C1CCCC1C(O)c1ccc2ccccc2c1 (stereo not drawn)	–	–	·
CCOc1ccc(C(=O)COC(=O)CNC(=O)C2CCCCC2)cc1	·	·	–
CCCCCn1c(N)c(C(=O)NCc2cccs2)c2nc3ccccc3nc21	–	–	·
CO[C@@H](CCOCc1ccccc1)C[C@H]1O[C@H](C(=O)OC(C)C)C=C[C@@H]1C	?	–	·
COc1ccc(NS(=O)(=O)c2cccc(C(=O)N/N=C(\C)c3ccc(-n4ccnc4)cc3)c2)cc1	–	–	·
Cc1cc(C)cc(NC(=O)Cn2c(=O)n(CCC(C)C)c(=O)c3cccnc32)c1	–	–	·
Cn1c(C(=O)NCCN2CCCCCC2)cc2c(=O)n(C)c3ccccc3c21	7.9µM	10µM	–
CCCCNc1nc(C#N)nc(Nc2ccccc2)n1	·	·	1µM
CC(=O)Nc1c(C)nn(-c2ccccc2)c1N1CCC(C(=O)NCc2cccc(Cl)c2)CC1	?	–	·
CSCC[C@H](NC(=O)COc1ccc(Cl)cc1Cl)c1nc2ccccc2[nH]1	–	6.3µM	–
O=C(CNC(=O)C1CCCCC1)OCC(=O)c1ccc2c(c1)CCC2	·	·	–
CCOc1cccc(CC(=O)NCc2ccc3c(c2)CCN3C(=O)c2cccc(C)c2)c1OCC	?	–	·
Cc1cccc(Cn2cc(/C=C(/C#N)C(=O)Nc3cccc(Cl)c3)c3ccccc32)c1	3.2µM	–	–
O=C(CNC(=O)C1CCCCC1)OCC(=O)c1ccc(Br)cc1	·	·	–
Cc1ccc(C)c(-c2csc(-c3c(N)c(C(=O)c4ccc5c(c4)OCO5)n4ccccc34)n2)c1	3.2µM	–	–
CC1=CC(=NOC(=O)/C=C/c2ccccc2)C=C(C)C1=O	2.5µM	2.2µM	10µM
Cc1cc(C)cc(NC(=O)Cn2c(=O)n(-c3cc(C)cc(C)c3)c(=O)c3oc4ccccc4c32)c1	–	–	·
COc1ccc(C2C(C#N)=C(N)OC3=C2C(=O)CCC3)cc1Cn1cc([N+](=O)[O-])cn1 (stereo not drawn)	–	–	·
O=C(COc1ccc(F)cc1)NCCc1nc2ccccc2[nH]1	–	1.6µM	3.5µM
COc1ccccc1C(=O)NCC1(N2CCN(C)CC2)CCCCC1	–	–	·
O=C(c1ccc(Cl)cc1)N1CCCCC1CCN1CCOCC1 (stereo not drawn)	–	–	·
CNc1oc(Cc2ccccc2)nc1S(=O)(=O)c1ccccc1	3.2µM	3.2µM	28µM
CCOc1ccc(CC(=O)Nc2c(C(=O)c3ccccc3)oc3ccc(OC)cc23)cc1OCC	–	–	·
SMILES	Cruzain inh noDet	Cruzain inh Det	Papain counter
Cc1oc(-c2ccccc2)nc1CNC(=O)Nc1ccccc1	–	–	·
O=C(CSCc1cnn(-c2ccccc2)c1-n1cccc1)NCc1cccc(Cl)c1	–	–	·
COc1ccc(C2c3c(ccc4ccccc34)Oc3ncn4nc(Cc5ccccc5)nc4c32)cc1OC (stereo not drawn)	?	–	·
Cc1ccc(N2CC(C(=O)Nc3nnc(C)s3)CC2=O)cc1 (stereo not drawn)	–	–	·
Cc1ccc(NC(=O)/C=C/c2ccc3c(c2)OCO3)cc1S(=O)(=O)N1CCOCC1	20µM	13µM	–
CCCCOc1ccc(N2C(=O)CC(N(CCc3ccccc3)C(=O)/C=C/C(=O)O)C2=O)cc1 (stereo not drawn)	?	–	·
CCCCC/C=C\C/C=C\C/C=C\C/C=C\CCCC(=O)O[C@@H](CO)COCCCCCCCCCCCCCCCC	–	–	·
O=C(CNC(=O)c1ccccc1)N[C@H](C(=O)Nc1cc(C(F)(F)F)ccc1Cl)c1ccccc1	·	·	–
CN(C)c1ccc(NC(=O)c2sc(SCC(=O)Nc3nccs3)nc2N)cc1	?	–	·
CC(C)CNc1nc(C#N)nc(Nc2ccccc2)n1	·	·	1.3µM
CC(C)Nc1nc(C#N)nc(NC(C)C)n1	16µM	11µM	5µM
CNc1nc(C#N)nc(Nc2ccccc2)n1	·	·	2.2µM
COc1c(O)ccc2c1CN1CCc3cc4c(cc3[C@@H]1C2)OCO4	–	–	·
COc1ccc(/C=C2/C(=O)N(Cc3ccccc3)N=C2C)cc1	–	–	·
CN(C(=O)Cn1cc(S(=O)(=O)N2CCN(c3ccccc3F)CC2)c2ccccc2c1=O)c1ccc(Cl)cc1	–	–	·
CC1CCCN(Cc2c(O)ccc3c(=O)c(Oc4ccccc4Cl)c(C(F)(F)F)oc23)C1 (stereo not drawn)	–	–	·
N#Cc1sc2nc(-c3ccccc3)cc(-c3ccco3)c2c1N	–	–	·
CCOC(=O)c1c(-c2ccc(C)cc2)csc1NC(=O)c1cc(-c2ccc(OC)cc2)on1	–	–	·
CCC(C)NC(=O)c1ccc2nc(-c3cccs3)c(-c3cccs3)nc2c1 (stereo not drawn)	·	·	–
O=C1NN(c2ccc(Cl)c(Cl)c2)C(=O)/C1=C/c1cccc(OC(=O)c2cccs2)c1	–	20µM	18µM
Cn1cccc1C(=O)N1CCC2(CCN(Cc3ccccc3)CC2)CC1	–	–	·
COc1ccc(C(=O)Oc2cc(/C=N/NC(N)=S)ccc2OC)cc1	?	–	·
CCc1nnc(NC(=O)c2nc(SC)ncc2Cl)s1	–	–	·
COc1ccc(C)cc1N(C(=O)c1cccc(F)c1)c1nc2ccccc2s1	?	–	·
CCN(Cc1ccccc1)c1nc2c(S(=O)(=O)c3ccccc3)nnn2c2ccc(Cl)cc12	?	–	32µM
SMILES	Cruzain inh noDet	Cruzain inh Det	Papain counter
Cc1ccc(C(=O)Oc2oc(-c3ccco3)nc2C=Nc2ccc(Cl)cc2)cc1	13µM	4µM	14µM
CCc1ccccc1NC(=O)Cn1nnc(C(=O)Nc2ccc(OC)c(OC)c2)c1N	–	–	·
CCc1ccccc1N(C)C(=O)Cn1cnc2sc(C)c(S(=O)(=O)N3CCC(C)CC3)c2c1=O	–	–	·
O=C(CNC(=O)c1ccccc1)OCC(=O)c1ccccc1	·	·	–
COc1ccc(C(=O)C(C)OC(=O)CNC(=O)C2CCCCC2)cc1 (stereo not drawn)	·	·	11µM
COc1cccc(CNC(=O)CN2C(=O)N(c3ccc(C)cc3C)S(=O)(=O)c3ccccc32)c1OC	?	–	·
O=C(CNC(=O)c1ccccc1)NCC(=O)OCC(=O)c1ccc([N+](=O)[O-])cc1	–	–	·
COC(=O)N/N=C/c1ccc(-c2cc(Cl)cc(Cl)c2)o1	–	–	·
N#Cc1nc(NCCCCO)nc(Nc2ccccc2)n1	·	·	2.2µM
Cc1ccc(CNC(=O)Cc2csc3ccccc23)cc1	–	–	·
CCOc1ccc(NC(=O)c2c(Nc3ccc(OC)cc3OC)sc(C(=O)c3ccc(Cl)cc3)c2N)cc1	?	–	·
Cc1cccc(NC(=O)NC2COc3ccccc3C2)c1C (stereo not drawn)	–	–	·
COc1ccccc1/C=C/c1nc(C#N)c(N2CCN(c3ccccc3)CC2)o1	–	–	·
CCN(CC)C(=O)Cn1c(=O)n(CCCCCC(=O)NCc2ccc(C)cc2)c(=O)c2sccc21	–	–	·
Cc1ccc(-n2cc(C(=O)OCc3ccc(F)c(F)c3)c3ccccc3c2=O)cc1	–	–	·
Cc1nc2nc(CNC(=O)c3cccc(F)c3)nn2c(C)c1CCC(=O)Nc1ccc(F)cc1	–	–	·
CCOc1ccc(OCC)c(NC(=O)C2CCCN(S(=O)(=O)c3ccc4c(c3)oc(=O)n4C)C2)c1 (stereo not drawn)	–	–	·
CC(C)Nc1nc(C#N)nc(Nc2ccccc2)n1	·	·	2.2µM
COc1cc2c(cc1NC(=O)COc1ccc(Br)cc1)oc1ccccc12	–	–	·
O=C(NCC1CC1)c1ccc2nc(-c3ccoc3)c(-c3ccoc3)nc2c1	·	·	–
CCCOc1ccccc1C(=O)N1CCCCC1CCN1CCOCC1 (stereo not drawn)	–	–	·
Clc1ccc(CSCCc2ccncc2)cc1Cl	–	–	·
CCc1ccc2oc(-c3cc(NC(=O)c4cc(OC)c(OC)c(OC)c4)ccc3O)nc2c1	–	–	·

Screening data: PubChem, National Center for Advancing Translational Sciences (NCATS)
